Reference: the supplement of paper PMC3545927
The other results are listed elsewhere or left out. The true hit rate is not given.

Target: furin, P09958
Experiment: furin cleavage Z-score vs untreated control; higher = more cleavage, active = 3.5 or more, inactive = 1 or less, 8 variable residues between constant flanks
Outline: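 In 50 mM HEPES pH 7.5 with CaCl2 and NaCl, purified furin was incubated with bead-anchored 8-mer peptide–cDNA fusions at 1:10 enzyme:substrate in 0.01 ml. Incubation times were 7.5, 15 and 30 min. DNA set free by cleavage was adapter-tagged by PCR and sequenced, with read counts taken as abundance. Log counts relative to furin-free reactions, after lowess adjustment and median absolute deviation scaling, form the cleavage Z-score.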

Chain of furin, P09958 (P09958 whole entry): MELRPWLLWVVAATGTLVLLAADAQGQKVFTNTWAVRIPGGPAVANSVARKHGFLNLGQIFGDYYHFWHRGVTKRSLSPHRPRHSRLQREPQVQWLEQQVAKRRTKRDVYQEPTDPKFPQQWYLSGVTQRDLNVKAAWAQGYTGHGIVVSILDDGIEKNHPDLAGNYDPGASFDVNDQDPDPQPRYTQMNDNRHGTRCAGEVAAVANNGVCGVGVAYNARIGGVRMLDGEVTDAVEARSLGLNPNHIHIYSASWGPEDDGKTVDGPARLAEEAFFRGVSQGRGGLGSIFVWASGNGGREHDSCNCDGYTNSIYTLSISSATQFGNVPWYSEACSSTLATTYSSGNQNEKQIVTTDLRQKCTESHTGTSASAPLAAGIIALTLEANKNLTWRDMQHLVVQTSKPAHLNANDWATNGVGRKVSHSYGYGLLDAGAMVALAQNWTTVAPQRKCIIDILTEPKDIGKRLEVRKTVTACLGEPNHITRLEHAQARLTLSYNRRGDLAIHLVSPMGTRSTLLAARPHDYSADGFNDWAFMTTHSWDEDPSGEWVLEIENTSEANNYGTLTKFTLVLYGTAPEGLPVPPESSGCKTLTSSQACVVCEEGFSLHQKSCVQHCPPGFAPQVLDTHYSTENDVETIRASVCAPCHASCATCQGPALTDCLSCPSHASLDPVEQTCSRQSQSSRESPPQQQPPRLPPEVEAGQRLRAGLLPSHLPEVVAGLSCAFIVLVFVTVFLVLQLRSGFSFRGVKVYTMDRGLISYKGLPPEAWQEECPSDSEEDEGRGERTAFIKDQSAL

CAITPCSAHLAGNASASA [HC2464]
furin cleavage Z-score (7.5 min): -1.38 (inactive)
furin cleavage Z-score (15 min): 0.00684 (inactive)
furin cleavage Z-score (30 min): -0.357 (inactive)

CATCPCSGSWAGNASASA [HC1860]
furin cleavage Z-score (7.5 min): -0.794 (inactive)
furin cleavage Z-score (15 min): -0.696 (inactive)
furin cleavage Z-score (30 min): -0.69 (inactive)

CAMTPCSGSWAGNASASA [HC1826]
furin cleavage Z-score (7.5 min): -0.934 (inactive)
furin cleavage Z-score (15 min): -2.45 (inactive)
furin cleavage Z-score (30 min): -0.784 (inactive)

CATFAVEKRGAGNASASA [FS-1289]
furin cleavage Z-score (7.5 min): 1.19
furin cleavage Z-score (15 min): 0.186 (inactive)
furin cleavage Z-score (30 min): 0.573 (inactive)

CAAPHREKRGAGNASASA [FS-398]
furin cleavage Z-score (7.5 min): 10.8 (active)
furin cleavage Z-score (15 min): 11.4 (active)
furin cleavage Z-score (30 min): 9.9 (active)

CAARGRYSRGAGNASASA [FS-1622]
furin cleavage Z-score (7.5 min): 1.05
furin cleavage Z-score (15 min): 0.971 (inactive)
furin cleavage Z-score (30 min): 1.84

CAEVVWSTWVAGNASASA [HC127]
furin cleavage Z-score (7.5 min): 0.227 (inactive)
furin cleavage Z-score (15 min): 0.0628 (inactive)
furin cleavage Z-score (30 min): -0.337 (inactive)

CARYCRGVSAAGNASASA [FS-1941]
furin cleavage Z-score (7.5 min): -0.864 (inactive)
furin cleavage Z-score (15 min): -0.376 (inactive)
furin cleavage Z-score (30 min): -0.444 (inactive)

CARMCRVAGWAGNASASA [FS-2046]
furin cleavage Z-score (7.5 min): 0.157 (inactive)
furin cleavage Z-score (15 min): -0.469 (inactive)
furin cleavage Z-score (30 min): 0.75 (inactive)

CARYRRCVGWAGNASASA [FS-2389]
furin cleavage Z-score (7.5 min): 3.27
furin cleavage Z-score (15 min): 2.12
furin cleavage Z-score (30 min): 5.02 (active)

CARYRRTVGIAGNASASA [FS-2851]
furin cleavage Z-score (7.5 min): 2.96
furin cleavage Z-score (15 min): 3.86 (active)
furin cleavage Z-score (30 min): 6.08 (active)

CAKQRRIVGIAGNASASA [FS-2869]
furin cleavage Z-score (7.5 min): 0.0283 (inactive)
furin cleavage Z-score (15 min): -0.751 (inactive)
furin cleavage Z-score (30 min): 0.888 (inactive)

CARYRRLTGDAGNASASA [FS-1843]
furin cleavage Z-score (7.5 min): -1.17 (inactive)
furin cleavage Z-score (15 min): -0.169 (inactive)
furin cleavage Z-score (30 min): 1.01

CAQCTTPCSGAGNASASA [HC1962]
furin cleavage Z-score (7.5 min): -0.946 (inactive)
furin cleavage Z-score (15 min): 0.921 (inactive)
furin cleavage Z-score (30 min): -0.234 (inactive)

CAYCTTPCSGAGNASASA [HC1949]
furin cleavage Z-score (7.5 min): -0.657 (inactive)
furin cleavage Z-score (15 min): -1.14 (inactive)
furin cleavage Z-score (30 min): -0.156 (inactive)

CASEECSQHLAGNASASA [HC1677]
furin cleavage Z-score (7.5 min): 1.1
furin cleavage Z-score (15 min): 1.14
furin cleavage Z-score (30 min): 0.289 (inactive)

CAVPSRQSRAAGNASASA [FS-207]
furin cleavage Z-score (7.5 min): 7.32 (active)
furin cleavage Z-score (15 min): 8.36 (active)
furin cleavage Z-score (30 min): 8.3 (active)

CALPSRQKKAAGNASASA [FS-1365]
furin cleavage Z-score (7.5 min): 0.168 (inactive)
furin cleavage Z-score (15 min): 0.828 (inactive)
furin cleavage Z-score (30 min): 1.92

CAGPLWILQAAGNASASA [HC609]
furin cleavage Z-score (7.5 min): 1.21
furin cleavage Z-score (15 min): -0.216 (inactive)
furin cleavage Z-score (30 min): 0.172 (inactive)

CAVRSRMRRAAGNASASA [FS-1500]
furin cleavage Z-score (7.5 min): 11 (active)
furin cleavage Z-score (15 min): 10.2 (active)
furin cleavage Z-score (30 min): 8.12 (active)

CAVRSRHLRAAGNASASA [FS-632]
furin cleavage Z-score (7.5 min): 9.71 (active)
furin cleavage Z-score (15 min): 9.82 (active)
furin cleavage Z-score (30 min): 8.62 (active)

CAPSFRDRRAAGNASASA [FS-1244]
furin cleavage Z-score (7.5 min): 9.04 (active)
furin cleavage Z-score (15 min): 11.1 (active)
furin cleavage Z-score (30 min): 9 (active)

CACSFTTLPAAGNASASA [HC499]
furin cleavage Z-score (7.5 min): -0.00686 (inactive)
furin cleavage Z-score (15 min): 0.0583 (inactive)
furin cleavage Z-score (30 min): 0.931 (inactive)

CAMEEISQHLAGNASASA [HC5]
furin cleavage Z-score (7.5 min): 1.45
furin cleavage Z-score (15 min): 0.702 (inactive)
furin cleavage Z-score (30 min): -0.262 (inactive)

CAHLHAPTGSAGNASASA [HC774]
furin cleavage Z-score (7.5 min): -0.0824 (inactive)
furin cleavage Z-score (15 min): 0.739 (inactive)
furin cleavage Z-score (30 min): 0.623 (inactive)

CAPQDVKFPGAGNASASA [HC170]
furin cleavage Z-score (7.5 min): 0.0199 (inactive)
furin cleavage Z-score (15 min): -1.23 (inactive)
furin cleavage Z-score (30 min): 0.673 (inactive)

CAVEGEVQIVAGNASASA [HC688]
furin cleavage Z-score (7.5 min): -0.863 (inactive)
furin cleavage Z-score (15 min): -0.579 (inactive)
furin cleavage Z-score (30 min): -0.88 (inactive)
